tim23-1 inh = growth inhibitors of tim23-1 mutant yeast, primary screen, luminescence, uHTS | S. cerevisiae tim23-1 growth, BacTiter-Glo luminescence, 24 h | inhibition, % at 20 µM | 330,000 tested, 1.3% active | AID 463212, 2010;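 active = growth inhibition of the mutant yeast at or above 50%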;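 also: temperature-sensitive mutant grown at 25 °C; plate controls were DMSO-treated mutant yeast for no effect and medium wells lacking yeast for full effect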
TIM10 inh = growth inhibitors of isogenic TIM10 control yeast, primary screen, counter-screen for tim10-1 yeast inhibitor project, luminescence, uHTS. inhibition, % at 10 µM. 330,000 tested, 1.4% active. AID 463195, 2010. S. cerevisiae TIM10 strain growth, BacTiter-Glo luminescence, 24 h;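 active = inhibition of 40% or more at the single tested concentration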;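 also: wild-type TIM10 isogenic control strain grown at permissive 25 °C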
tim10-1 inh = growth inhibitors of tim10-1 mutant yeast, primary screen, luminescence, uHTS. S. cerevisiae tim10-1 ts strain growth, BacTiter-Glo, 24 h. inhibition, % at 20 µM. 330,000 tested, 2.2% active. AID 463190, 2010;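 active = inhibition of at least 40%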;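 also: mutant grown at 25 °C; 0% = DMSO wells with yeast and 100% = wells holding no yeast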
PfHsp90 yeast 2 = growth inhibition of PfHsp90-expressing yeast, primary screen, antimalarial PfHsp90 inhibitor project, S. cerevisiae, BacTiter-Glo luminescence, single point, set 2; BacTiter-Glo ATP, 48 h; yeast lacking PDR1 and PDR3 efflux regulators; inhibition, % at 9.4 µM; 310,000 tested, 0.32% active; AID 504621, 2011;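 active = every replicate shows inhibition above about 80%, whatever the replicate mean, limit read from the data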;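 also: 0% = DMSO neutral controls and 100% = 20 µM radicicol positive controls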
B2AR ag = beta2AR agonists driving receptor internalization, primary screen, cell-based, FAP fluorogen, flow cytometry. 340,000 tested, 0.43% active. response, % (no concentration beside the values). Beta-2 adrenergic receptor (Homo sapiens), P07550. Am2.2-beta2AR cells;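 active = response above a set limit, near 3 SD of response in nonfluorescent compounds, cut at about 42% in these data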
Target sequence (P07550 whole entry, looked up): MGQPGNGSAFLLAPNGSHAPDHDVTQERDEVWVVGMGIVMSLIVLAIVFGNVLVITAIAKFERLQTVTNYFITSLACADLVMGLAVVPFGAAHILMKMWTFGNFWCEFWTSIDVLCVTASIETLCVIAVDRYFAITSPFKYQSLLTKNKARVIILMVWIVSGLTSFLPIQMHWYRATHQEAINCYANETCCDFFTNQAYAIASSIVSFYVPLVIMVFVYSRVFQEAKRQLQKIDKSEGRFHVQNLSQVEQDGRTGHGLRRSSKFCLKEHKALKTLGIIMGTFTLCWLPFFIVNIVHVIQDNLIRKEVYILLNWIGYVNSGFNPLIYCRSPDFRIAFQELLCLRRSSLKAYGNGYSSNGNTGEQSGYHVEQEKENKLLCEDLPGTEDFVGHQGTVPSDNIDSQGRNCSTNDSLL
The depositor's hits bear a star; i = inactive; nt = not tested or not shown; + = active, no number. Hits are enriched below; roughly 3.8% of the tested compounds scored in any of these assays.

SMILES | tim23-1 inh | TIM10 inh | tim10-1 inh | PfHsp90 yeast 2 | B2AR ag
COc1ccc2c(c1)C=C(C(=O)NCc1ccc(Cl)cc1)CO2 | 35 | -15 | 27 | 98* | -7
COC(=O)CCSc1nc(N2CCOCC2)c2c(c1C#N)CC(C)(C)OC2 | 18 | 7 | 20 | 8 | 4
CC(=O)N(C)/C=C1\Sc2ccccc2C1=O | 18 | -22 | -41 | 8 | 5
COc1ccc([C@H]2CC(=O)C=C(c3cccc(C(C)C)c3)C2)cc1OC | 34 | 17 | 20 | -13 | -20
COCCN(CC(=O)NC1CCCCC1)C(=O)/C=C/C(=O)c1ccc(OC)cc1O | nt | nt | nt | 6 | 91*
CC(C)(C)C(=O)C(CO)(Oc1ccc(Cl)cc1)n1cncn1 (stereo not given) | i | -96 | -97 | 89* | -13
CCc1cc(CNC(=O)C2CCC(=O)N(Cc3cccc(F)c3)C2)on1 (stereo not given) | -2 | -12 | -10 | -6 | -1
O=C1Nc2ccc(Br)cc2/C1=C/C(=O)c1ccccc1 | nt | nt | nt | 106* | 18
CC(C)Cn1c(=O)c(C(=O)Nc2ccncc2)c(O)c2ccccc21 | 14 | 12 | -8 | 106* | 2
CCN(CC)CCOc1ccc(/C(=C(\Cl)c2ccccc2)c2ccccc2)cc1 | 38 | 8 | 30 | 11 | 60*
Cc1ccc(N2C(=O)C3C4C=CC(CNC(=S)N5CCN(c6ccccc6)CC5)(O4)C3C2=O)cc1 (stereo not given) | -6 | 3 | 11 | 104* | -2
CN1C(=O)N(CC(=O)Nc2sccc2C(N)=O)C(=O)C12CCCCC2 | -13 | 6 | -18 | -22 | -6
CCCCNc1c(-c2ccc(OC)c(SC3CCCCC3)c2)nc2ccc(C)cn12 | 43 | 14 | 22 | -1 | 76*
CN1CCN(CCCNC(=O)c2ccc(/C=C3\Sc4ccccc4N(Cc4ccccc4F)C3=O)cc2)CC1 | nt | nt | nt | 8 | 88*
O=C1C(Cl)=C(NCCc2ccccc2)C(=O)c2ccccc21 | nt | nt | nt | 116* | 17
O=C1c2cccc3cccc(c23)C(=O)N1CC1CCN(CC(O)COc2ccc3ccccc3c2)CC1 (stereo not given) | -73 | 37 | -91 | 19 | 82*
CC(=O)Nc1ccc2c(c1)Cc1cc(N3C(=O)C=CC3=O)ccc1-2 | nt | nt | nt | 116* | 44*
CCN(CC(=O)Nc1cccc(F)c1)CC(=O)Nc1ccccc1OC | 15 | 20 | 14 | 10 | -7
CCN(CCS(=O)(=O)c1ccc(Br)cc1)Cc1nc2ccccc2c(=O)[nH]1 | 26 | 4 | 17 | -6 | -5
CC(C)=CCc1cc([C@@H]2COc3c(ccc4c3C=CC(C)(C)O4)C2)c(O)cc1O | 43 | 26 | 27 | 105* | -8
O=C(O)CCCNC(=O)OCc1ccccc1 | 8 | -6 | 8 | 8 | 64*
Cc1cc(C)n2nc(C(=O)Nc3ccc(S(=O)(=O)N4CCCCC4)cc3)nc2n1 | 9 | -5 | 7 | -15 | 0
Cc1[nH]c2ccccc2c1C(=O)/C=C/c1ccccc1Cl | 19 | 31 | -5 | 8 | -4
Cc1cccc(NC(=S)NCC23C=CC(O2)C2C(=O)N(c4ccc(Cl)cc4)C(=O)C23)c1 (stereo not given) | 26 | 31 | 31 | 107* | 9
COc1ccc(C2=CC3=C(Br)C(=O)C(C)(OC(=O)c4ccco4)C(=O)C3=CO2)cc1 (stereo not given) | 36 | 15 | 31 | + | 9
SMILES | tim23-1 inh | TIM10 inh | tim10-1 inh | PfHsp90 yeast 2 | B2AR ag
O=C1CCCN1CCC1CCN(C2CC(=O)N(c3ccc(Cl)cc3)C2=O)CC1 (stereo not given) | 39 | 32 | 36 | 102* | 1
CCN1C(=O)CC(N2CCC(Nc3ccc(F)cc3)CC2)C1=O (stereo not given) | -5 | 0 | 6 | 14 | 2
CCOC(=O)C(Cc1c[nH]c2ccc([N+](=O)[O-])cc12)(NC(C)=O)C(=O)OCC | nt | nt | nt | -12 | -1
O=C(Oc1ccc(Cl)c2cccnc12)N1CCCCC1 | 23 | 17 | 18 | -1 | 1
CCCCCCCCCCCCCC(=O)NO | nt | nt | nt | 107* | -2
O=S(=O)(/C=C/c1ccccc1)NCc1ccccc1Cl | 35 | 1 | 34 | 3 | 67*
Cc1ccc(OCCN2C(=O)c3ccccc3C2=O)cc1 | 21 | 2 | 16 | nt | -10
Oc1ccc(C=NNC(=S)Nc2cccnc2)nc1 | nt | nt | nt | 5 | -4
Cc1onc(-c2ccccc2)c1C(=O)N/N=C/c1cc(Br)c(Br)o1 | 27 | 20 | 27 | -27 | -9
Cc1[nH]oc(=O)c1N=Nc1c(Cl)cccc1Cl | -80 | -17 | -45 | 106* | 11
Cc1sc2nc(C3CC3)nc(SCC(=O)NCc3ccco3)c2c1C | 19 | -44 | 12 | 84* | -10
COc1ccc(/C=C2\SC(=S)N(CCC(=O)N3CCCCC3)C2=O)cc1 | 28 | 1 | 18 | -3 | 4
O=C(NC(=S)NNC(=O)c1cnccn1)c1ccc(Cl)cc1 | 14 | -29 | -17 | 71 | 4
CN(c1ccccc1)c1ccc(/C=C/[N+](=O)[O-])cc1 | nt | nt | nt | 106* | 88*
CN1CCN(S(=O)(=O)c2cccc(C(=O)NCCOc3ccccc3F)c2)CC1 | -23 | -20 | -14 | 31 | -2
CCOC(=O)c1cnc2ccc(OCC)cc2c1N(C)Cc1ccccc1 | 20 | -1 | 12 | nt | -14
N#Cc1ccc(CSc2nnc(NC(=O)CCc3nc4ccccc4c(=O)[nH]3)s2)cc1 | -12 | -4 | -11 | -19 | 8
COc1ccc(N2CCN(C(=O)c3sc4nc(-c5ccc(F)cc5)cn4c3C)CC2)cc1 | 5 | -16 | -7 | -8 | 5
O=C(O)c1cccc2c1C(=O)c1ccccc1-2 | 12 | 11 | 8 | -7 | 2
CC(=O)Nc1cc(=O)c2cccnc2[nH]1 | nt | nt | nt | -10 | 4
CC(=NNC(=S)N(Cc1ccccn1)Cc1ccccn1)c1cnccn1 | nt | nt | nt | 110* | -23
O=C(NC1CCCN(c2ccc(C(F)(F)F)cn2)C1)c1ccncc1 (stereo not given) | -125 | -38 | 33 | -4 | -3

Source: PubChem BioAssay
